Out of some 5,500 compounds screened, about 2,000 (36%) were called active. About 18% were inconclusive and are not listed. No stated cut-off is given here; in the data, active means normalized growth mostly below about 0.91 (no sharp cut-off); inconclusive means no clear call, values can overlap the other calls; inactive means mostly above about 0.92. The list shows a part of the results.
Experiment: chemical genetic growth profiling, strain panel (AID 1159580);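 further: tested at 20 µM; growth read once vehicle control cultures reached saturation at 30 °C; 1 = growth at the plate median or of vehicle wells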
Conditions: growth OD

Measured: normalized growth

O=C(/C=C(\O)c1ccccc1)c1ccccc1O
active: S. cerevisiae deletion strains, locus YAL021C, strain ccr4, stronger effect = lower value 0.843 | S. cerevisiae deletion strains, locus YAL026C, strain drs2, stronger effect = lower value 0.775 | S. cerevisiae deletion strains, locus YAL030W, strain snc1, stronger effect = lower value 0.827 | S. cerevisiae deletion strains, locus YBL061C, strain skt5, stronger effect = lower value 0.776 | S. cerevisiae deletion strains, locus YBR009C, strain hhf1, stronger effect = lower value 0.667 | S. cerevisiae deletion strains, locus YBR023C, strain chs3, stronger effect = lower value 0.778 | S. cerevisiae deletion strains, locus YBR171W, strain sec66, stronger effect = lower value 0.807 | S. cerevisiae deletion strains, locus YBR229C, strain ROT2, stronger effect = lower value 0.778 | S. cerevisiae deletion strains, locus YBR231C, strain swc5, stronger effect = lower value 0.65 | S. cerevisiae deletion strains, locus YBR279W, strain paf1, stronger effect = lower value 0.865 | S. cerevisiae deletion strains, locus YCL011C, strain gbp2, stronger effect = lower value 0.681 | S. cerevisiae deletion strains, locus YCL016C, strain dcc1, stronger effect = lower value 0.836 | S. cerevisiae deletion strains, locus YCL029C, strain bik1, stronger effect = lower value 0.593 | S. cerevisiae deletion strains, locus YCL061C, strain MRC1, stronger effect = lower value 0.812 | S. cerevisiae deletion strains, locus YCL069W, strain vba3, stronger effect = lower value 0.843 | S. cerevisiae deletion strains, locus YCR088W, strain abp1, stronger effect = lower value 0.877 | S. cerevisiae deletion strains, locus YDL035C, strain GPR1, stronger effect = lower value 0.791 | S. cerevisiae deletion strains, locus YDL040C, strain nat1, stronger effect = lower value 0.918 | S. cerevisiae deletion strains, locus YDL074C, strain BRE1, stronger effect = lower value 0.28 | S. cerevisiae deletion strains, locus YDL101C, strain DUN1, stronger effect = lower value 0.595 | S. cerevisiae deletion strains, locus YDL134C, strain PPH21, stronger effect = lower value 0.827 | S. cerevisiae deletion strains, locus YDL185W, strain tfp1, stronger effect = lower value 0.817 | S. cerevisiae deletion strains, locus YDL192W, strain arf1, stronger effect = lower value 0.776 | S. cerevisiae deletion strains, locus YDR001C, strain nth1, stronger effect = lower value 0.903 | S. cerevisiae deletion strains, locus YDR069C, strain doa4, stronger effect = lower value 0.701 | S. cerevisiae deletion strains, locus YDR101C, strain arx1, stronger effect = lower value 0.665 | S. cerevisiae deletion strains, locus YDR137W, strain rgp1, stronger effect = lower value 0.402 | S. cerevisiae deletion strains, locus YDR159W, strain sac3, stronger effect = lower value 0.682 | S. cerevisiae deletion strains, locus YDR162C, strain NBP2, stronger effect = lower value 0.794 | S. cerevisiae deletion strains, locus YDR297W, strain sur2, stronger effect = lower value 0.856 | S. cerevisiae deletion strains, locus YDR318W, strain mcm21, stronger effect = lower value 0.844 | S. cerevisiae deletion strains, locus YDR334W, strain swr1, stronger effect = lower value 0.687 | S. cerevisiae deletion strains, locus YDR335W, strain msn5, stronger effect = lower value 0.857 | S. cerevisiae deletion strains, locus YDR388W, stronger effect = lower value 0.736 | S. cerevisiae deletion strains, locus YDR392W, strain spt3, stronger effect = lower value 0.71 | S. cerevisiae deletion strains, locus YDR502C, strain sam2, stronger effect = lower value 0.845 | S. cerevisiae deletion strains, locus YEL003W, strain gim4, stronger effect = lower value 0.709 | S. cerevisiae deletion strains, locus YEL037C, strain rad23, stronger effect = lower value 0.868 | S. cerevisiae deletion strains, locus YEL061C, strain CIN8 (second series), stronger effect = lower value 0.903 | S. cerevisiae deletion strains, locus YEL061C, strain CIN8, stronger effect = lower value 0.826 | S. cerevisiae deletion strains, locus YER015W, strain faa2, stronger effect = lower value 0.685 | S. cerevisiae deletion strains, locus YER016W, strain bim1, stronger effect = lower value 0.88 | S. cerevisiae deletion strains, locus YER110C, stronger effect = lower value 0.787 | S. cerevisiae deletion strains, locus YER111C, strain swi4, stronger effect = lower value 0.871 | S. cerevisiae deletion strains, locus YER155C, strain BEM2 (second series), stronger effect = lower value 0.755 | S. cerevisiae deletion strains, locus YER155C, strain BEM2, stronger effect = lower value 0.413 | S. cerevisiae deletion strains, locus YER167W, strain BCK2, stronger effect = lower value 0.554 | S. cerevisiae deletion strains, locus YFR010W, strain ubp6, stronger effect = lower value 0.766 | S. cerevisiae deletion strains, locus YGL086W, strain mad1, stronger effect = lower value 0.794 | S. cerevisiae deletion strains, locus YGL167C, strain pmr1, stronger effect = lower value 0.895 | S. cerevisiae deletion strains, locus YGL173C, strain kem1, stronger effect = lower value 0.779 | S. cerevisiae deletion strains, locus YGL227W, strain vid30, stronger effect = lower value 0.906 | S. cerevisiae deletion strains, locus YGL240W, strain doc1, stronger effect = lower value 0.758 | S. cerevisiae deletion strains, locus YGL248W, strain PDE1, stronger effect = lower value 0.491 | S. cerevisiae deletion strains, locus YGL253W, strain hxk2, stronger effect = lower value 0.543 | S. cerevisiae deletion strains, locus YGR135W, strain pre9, stronger effect = lower value 0.836 | S. cerevisiae deletion strains, locus YHR027C, strain rpn1, stronger effect = lower value 0.637 | S. cerevisiae deletion strains, locus YHR030C, strain SLT2, stronger effect = lower value 0.854 | S. cerevisiae deletion strains, locus YHR079C, strain IRE1 (second series), stronger effect = lower value 0.554 | S. cerevisiae deletion strains, locus YHR129C, strain ARP1, stronger effect = lower value 0.527 | S. cerevisiae deletion strains, locus YHR142W, strain chs7, stronger effect = lower value 0.648 | S. cerevisiae deletion strains, locus YHR200W, strain rpn10, stronger effect = lower value 0.863 | S. cerevisiae deletion strains, locus YIL066C, strain RNR3, stronger effect = lower value 0.696 | S. cerevisiae deletion strains, locus YIL073C, strain SPO22, stronger effect = lower value 0.301 | S. cerevisiae deletion strains, locus YIR030C, strain dcg1, stronger effect = lower value 0.592 | S. cerevisiae deletion strains, locus YJL092W, strain hpr5, stronger effect = lower value 0.87 | S. cerevisiae deletion strains, locus YJL095W, strain BCK1 (second series), stronger effect = lower value 0.741 | S. cerevisiae deletion strains, locus YJL095W, strain BCK1, stronger effect = lower value 0.254 | S. cerevisiae deletion strains, locus YJL129C, strain trk1, stronger effect = lower value 0.741 | S. cerevisiae deletion strains, locus YJL134W, strain LCB3, stronger effect = lower value 0.908 | S. cerevisiae deletion strains, locus YJL154C, strain vps35, stronger effect = lower value 0.918 | S. cerevisiae deletion strains, locus YJL164C, strain tpk1, stronger effect = lower value 0.695 | S. cerevisiae deletion strains, locus YJL166W, strain qcr8, stronger effect = lower value 0.546 | S. cerevisiae deletion strains, locus YJL187C, strain SWE1 (second series), stronger effect = lower value 0.456 | S. cerevisiae deletion strains, locus YJL187C, strain SWE1, stronger effect = lower value 0.785 | S. cerevisiae deletion strains, locus YKL009W, strain mrt4, stronger effect = lower value 0.78 | S. cerevisiae deletion strains, locus YKL160W, strain elf1, stronger effect = lower value 0.823 | S. cerevisiae deletion strains, locus YKL190W, strain CNB1, stronger effect = lower value 0.902 | S. cerevisiae deletion strains, locus YKR001C, strain vps1, stronger effect = lower value 0.73 | S. cerevisiae deletion strains, locus YKR026C, strain gcn3, stronger effect = lower value 0.895 | S. cerevisiae deletion strains, locus YKR091W, strain srl3, stronger effect = lower value 0.904 | S. cerevisiae deletion strains, locus YLL001W, strain dnm1, stronger effect = lower value 0.769 | S. cerevisiae deletion strains, locus YLL026W, stronger effect = lower value 0.864 | S. cerevisiae deletion strains, locus YLL041C, strain sdh2, stronger effect = lower value 0.869 | S. cerevisiae deletion strains, locus YLR027C, strain aat2, stronger effect = lower value 0.685 | S. cerevisiae deletion strains, locus YLR039C, strain RIC1, stronger effect = lower value 0.137 | S. cerevisiae deletion strains, locus YLR058C, strain SHM2, stronger effect = lower value 0.442 | S. cerevisiae deletion strains, locus YLR221C, strain rsa3, stronger effect = lower value 0.601 | S. cerevisiae deletion strains, locus YLR258W, strain gsy2, stronger effect = lower value 0.818 | S. cerevisiae deletion strains, locus YLR262C, strain YPT6 (second series), stronger effect = lower value 0.391 | S. cerevisiae deletion strains, locus YLR262C, strain YPT6, stronger effect = lower value 0.463 | S. cerevisiae deletion strains, locus YLR268W, strain sec22, stronger effect = lower value 0.836 | S. cerevisiae deletion strains, locus YLR320W, strain mms22, stronger effect = lower value 0.767 | S. cerevisiae deletion strains, locus YLR342W, strain FKS1, stronger effect = lower value 0.903 | S. cerevisiae deletion strains, locus YLR357W, strain rsc2, stronger effect = lower value 0.785 | S. cerevisiae deletion strains, locus YLR370C, strain arc18, stronger effect = lower value 0.864 | S. cerevisiae deletion strains, locus YLR371W, strain rom2, stronger effect = lower value 0.801 | S. cerevisiae deletion strains, locus YLR418C, strain cdc73, stronger effect = lower value 0.64 | S. cerevisiae deletion strains, locus YML016C, strain PPZ1, stronger effect = lower value 0.633 | S. cerevisiae deletion strains, locus YML032C, strain rad52, stronger effect = lower value 0.453 | S. cerevisiae deletion strains, locus YML120C, strain ndi1, stronger effect = lower value 0.589 | S. cerevisiae deletion strains, locus YML124C, strain tub3, stronger effect = lower value 0.901 | S. cerevisiae deletion strains, locus YMR058W, strain fet3, stronger effect = lower value 0.21 | S. cerevisiae deletion strains, locus YMR129W, stronger effect = lower value 0.847 | S. cerevisiae deletion strains, locus YMR205C, strain PFK2, stronger effect = lower value 0.613 | S. cerevisiae deletion strains, locus YMR223W, strain ubp8, stronger effect = lower value 0.826 | S. cerevisiae deletion strains, locus YMR231W, strain pep5, stronger effect = lower value 0.083 | S. cerevisiae deletion strains, locus YMR307W, strain GAS1, stronger effect = lower value 0.523 | S. cerevisiae deletion strains, locus YNL071W, strain lat1, stronger effect = lower value 0.581 | S. cerevisiae deletion strains, locus YNL153C, strain GIM3, stronger effect = lower value 0.582 | S. cerevisiae deletion strains, locus YNL209W, strain ssb2, stronger effect = lower value 0.648 | S. cerevisiae deletion strains, locus YNL233W, strain BNI4, stronger effect = lower value 0.707 | S. cerevisiae deletion strains, locus YNL322C, strain KRE1 (second series), stronger effect = lower value 0.789 | S. cerevisiae deletion strains, locus YNR049C, strain mso1, stronger effect = lower value 0.892 | S. cerevisiae deletion strains, locus YNR052C, strain pop2, stronger effect = lower value 0.556 | S. cerevisiae deletion strains, locus YOL147C, strain pex11, stronger effect = lower value 0.531 | S. cerevisiae deletion strains, locus YOR001W, strain rrp6, stronger effect = lower value 0.733 | S. cerevisiae deletion strains, locus YOR069W, strain VPS5, stronger effect = lower value 0.719 | S. cerevisiae deletion strains, locus YOR070C, strain gyp1, stronger effect = lower value 0.921 | S. cerevisiae deletion strains, locus YOR083W, strain WHI5, stronger effect = lower value 0.745 | S. cerevisiae deletion strains, locus YOR106W, strain vam3, stronger effect = lower value 0.0896 | S. cerevisiae deletion strains, locus YOR144C, strain elg1, stronger effect = lower value 0.724 | S. cerevisiae deletion strains, locus YOR184W, strain ser1, stronger effect = lower value 0.703 | S. cerevisiae deletion strains, locus YOR265W, strain rbl2, stronger effect = lower value 0.849 | S. cerevisiae deletion strains, locus YOR270C, strain vph1, stronger effect = lower value 0.607 | S. cerevisiae deletion strains, locus YOR290C, strain snf2, stronger effect = lower value 0.676 | S. cerevisiae deletion strains, locus YPL051W, strain arl3, stronger effect = lower value 0.568 | S. cerevisiae deletion strains, locus YPL078C, strain atp4, stronger effect = lower value 0.795 | S. cerevisiae deletion strains, locus YPL240C, strain hsp82, stronger effect = lower value 0.78 | S. cerevisiae deletion strains, locus YPL241C, strain CIN2, stronger effect = lower value 0.928 | S. cerevisiae deletion strains, locus YPR163C, strain tif3, stronger effect = lower value 0.755 | S. cerevisiae deletion strains, locus YPR167C, strain met16, stronger effect = lower value 0.852 | S. cerevisiae deletion strains, strain wtn01, stronger effect = lower value 0.843 | S. cerevisiae strains, strain wild type, stronger effect = lower value 0.545
inactive: S. cerevisiae deletion strains, locus YBR021W, strain FUR4, stronger effect = lower value 0.939 | S. cerevisiae deletion strains, locus YDL005C, strain med2, stronger effect = lower value 0.941 | S. cerevisiae deletion strains, locus YDR195W, strain ref2 1.06 | S. cerevisiae deletion strains, locus YGL078C, strain dbp3, stronger effect = lower value 0.986 | S. cerevisiae deletion strains, locus YGR078C, strain PAC10, stronger effect = lower value 0.914 | S. cerevisiae deletion strains, locus YGR252W, strain gcn5, stronger effect = lower value 0.872 | S. cerevisiae deletion strains, locus YHR013C, strain ard1, stronger effect = lower value 0.865 | S. cerevisiae deletion strains, locus YHR094C, strain hxt1, stronger effect = lower value 0.935 | S. cerevisiae deletion strains, locus YIL125W, strain kgd1, stronger effect = lower value 0.98 | S. cerevisiae deletion strains, locus YJL115W, strain asf1, stronger effect = lower value 0.94 | S. cerevisiae deletion strains, locus YJL168C, strain set2, stronger effect = lower value 0.958 | S. cerevisiae deletion strains, locus YKL068W, stronger effect = lower value 0.969 | S. cerevisiae deletion strains, locus YKL085W, strain MDH1 (second series), stronger effect = lower value 0.963 | S. cerevisiae deletion strains, locus YKL085W, strain MDH1, stronger effect = lower value 0.963 | S. cerevisiae deletion strains, locus YLR102C, strain apc9, stronger effect = lower value 0.997 | S. cerevisiae deletion strains, locus YLR342W, strain FKS1 (second series), stronger effect = lower value 0.849 | S. cerevisiae deletion strains, locus YLR384C, strain iki3, stronger effect = lower value 0.92 | S. cerevisiae deletion strains, locus YMR078C, strain ctf18, stronger effect = lower value 0.948 | S. cerevisiae deletion strains, locus YMR125W, strain sto1, stronger effect = lower value 0.991 | S. cerevisiae deletion strains, locus YNL067W, strain RPL9B, stronger effect = lower value 0.929 | S. cerevisiae deletion strains, locus YNL128W, strain TEP1, stronger effect = lower value 0.855 | S. cerevisiae deletion strains, locus YNL248C, strain rpa49, stronger effect = lower value 0.91 | S. cerevisiae deletion strains, locus YNL250W, strain rad50, stronger effect = lower value 0.97 | S. cerevisiae deletion strains, locus YNL271C, strain bni1, stronger effect = lower value 0.951 | S. cerevisiae deletion strains, locus YNL298W, strain CLA4, stronger effect = lower value 0.926 | S. cerevisiae deletion strains, locus YNL307C, strain MCK1, stronger effect = lower value 0.928 | S. cerevisiae deletion strains, locus YOL012C, strain htz1 0.3 | S. cerevisiae deletion strains, locus YOR061W, strain CKA2, stronger effect = lower value 0.93 | S. cerevisiae deletion strains, locus YOR080W, strain dia2, stronger effect = lower value 0.929 | S. cerevisiae deletion strains, locus YOR136W, strain idh2, stronger effect = lower value 0.939 | S. cerevisiae deletion strains, locus YOR316C, strain cot1, stronger effect = lower value 0.941 | S. cerevisiae deletion strains, locus YPL106C, strain sse1, stronger effect = lower value 0.933 | S. cerevisiae deletion strains, locus YPR119W, strain clb2, stronger effect = lower value 0.951 | S. cerevisiae deletion strains, locus YPR141C, strain kar3, stronger effect = lower value 0.967

Reference: PubChem BioAssay AID1159580 (chemical genetic matrix, 2015)
